Experimental findings from PubChem BioAssay (NCATS) are described below.

Each structure is given as a SMILES string. Results filed as inconclusive are left out. A number with no mark means an inactive call. The call rests on the fitted dose curve; in most records, active means well fitted curve in the direction sought with a large enough effect; inconclusive means small, poorly fitted or top-dose-only effect, or another doubt; inactive means no such curve, though single readings can be large or run the other way.

In the test the target is Thioredoxin reductase 1, cytoplasmic (Rattus norvegicus) (UniProt O89049). Kind of test: qHTS Assay for Substrates of Mammalian Selenoprotein Thioredoxin Reductase 1 (TrxR1) (AID 488772). Further: 0% is about no effect. As to conditions: purified TrxR1, NADPH consumption substrate assay; series mostly up to 57.1 µM; activity change, negative = NADPH consumption: at the top concentration. The source says: The selenoprotein thioredoxin reductase (TrxR; EC 1.8.1.9) is a FAD containing homodimeric pyridine nucleotide-disulfide oxidoreductase with many cellular roles. Together with NADPH and its prime substrate thioredoxin (Trx), the enzyme forms the core of the Trx system. The mammalian Trx system exerts a wide spectrum of functions including redox regulation, antioxidant defense, regulation of transcription factors as well as support of cell growth and replication. Many of these functions involve the reduction of Trx, which may subsequently reduce a number of different substrates including ribonucleotide reductase, peroxiredoxins or NFkB. Mammalian TrxR itself also has a broad substrate specificity, reducing both protein and non-protein substrates, including low molecular weight compounds such as dehydroascorbate, lipoic acid, ubiquinone, and juglone. In addition, several drugs in clinical use for anticancer treatment are indeed known to target TrxR1.
Thioredoxin reductase 1, cytoplasmic (Rattus norvegicus), sequence (O89049 whole entry, looked up): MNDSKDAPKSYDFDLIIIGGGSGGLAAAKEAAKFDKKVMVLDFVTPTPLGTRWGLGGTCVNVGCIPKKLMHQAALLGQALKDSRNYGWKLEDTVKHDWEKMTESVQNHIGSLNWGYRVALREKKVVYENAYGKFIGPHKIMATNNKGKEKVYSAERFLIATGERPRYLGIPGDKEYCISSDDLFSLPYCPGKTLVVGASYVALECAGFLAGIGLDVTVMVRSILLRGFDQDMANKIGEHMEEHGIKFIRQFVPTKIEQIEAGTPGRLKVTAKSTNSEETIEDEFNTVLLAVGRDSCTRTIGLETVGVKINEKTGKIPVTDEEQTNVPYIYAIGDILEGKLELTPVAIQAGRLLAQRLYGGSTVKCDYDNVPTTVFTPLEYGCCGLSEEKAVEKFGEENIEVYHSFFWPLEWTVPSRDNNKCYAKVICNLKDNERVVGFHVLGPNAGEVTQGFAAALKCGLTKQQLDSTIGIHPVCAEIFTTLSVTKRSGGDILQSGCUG
This BioAssay is a validation of an NADPH fluorescence-based, dual-purpose qHTS rTrxR1 assay designed to find potential inhibitors and substrates of rTrxR1. For this particular BioAssay, actives are potential substrates. See related BioAssay for inhibitors data deposition.
Assay protocol: 2 uL of reagents (buffer in column 4 as negative control and 90 nM rTrxR1 in columns 1-3 and 5-48) were dispensed into Greiner black solid-bottom 1,536-well assay plates, followed by 1 uL of NADPH (400 uM final concentration) to each well. The plates were centrifuged at 1000 rpm for 15 seconds and subsequently incubated for 5 min at room temperature (~22 deg C) to allow for rTrxR1 reduction. Compounds (23 nL) were then transferred via Kalypsys pin tool equipped with 1536-pin array (10 nL slotted pins, V&P Scientific, San Diego, CA). In addition, a duplicate 2-fold serial dilution of the control compounds auranofin, a known gold-based TrxR1 inhibitor, and juglone (5-hydroxy-1,4-naphthoquinone), a natural TrxR1 substrate, were pin-transferred to columns 2 and 3, respectively. After incubation for 15 min at room temperature (~22 deg C), 1 uL of selenite (400 uM final concentration) were dispensed to each well. The plate was immediately transferred to a ViewLux high-throughput CCD imager (PerkinElmer), wherein kinetic measurements of NADPH fluorescence (Ex 340 nm, Em 450 nm) were acquired (8 minute kinetic read, see Table 1). Read 1 was utilized to assess the capacity of a compound to serve as an rTrxR1 substrate, i.e. a decrease in NADPH fluorescence compared to the no-compound background is an indication of a substrate behavior for that particular compound. For inhibitory activity of a compound, delta values, computed as the difference in fluorescence intensity between the first and last reads of an 8-minute time kinetic window, were used. All reagents were diluted in an assay buffer consisting of 50 mM Tris-HCl, pH 7.5, 2 mM EDTA, and 0.01% Tween-20.
Throughout the screen, reagent bottle and all liquid lines were made light-tight to minimize reagent degradation. All screening operations were performed on a fully integrated robotic system (Kalypsys, San Diego, CA) containing one RX-130 and two RX-90 anthropomorphic robotic arms (Staubli, Duncan, SC). Library plates were screened starting from the lowest and proceeding to the highest concentration, and a 'double-pinning' step of the highest concentration was required to access higher concentrations of compounds. Vehicle-only plates, with DMSO being pin-transferred to the columns 5-48, were inserted uniformly at the beginning and the end of each library in order to monitor and record any shifts in the background, which can be affected by reagent dispensers or loss in enzyme activity over time. Screening data were corrected, normalized, and concentration-effect relationships were derived by using publicly-available curve fitting algorithms developed in-house (http://ncgc.nih.gov/pub/openhts).
A general note: In qHTS, concentration-response curves come from the screen itself.
Regarding `CC(N)=NCCCC[C@@H](N)C(=O)O`, the “activity change, negative = NADPH consumption” value (from here on “activity change”) was -7.96%.

Turning to `CCCCCCN(CCCCCC)C(=O)Cc1c(-c2ccc(F)cc2)[nH]c2ccccc12`, the “activity change” value is 25.3%.

For the compound `CCCCCCCCCCC(C)(C)C(=O)Nc1c(OC)cc(OC)cc1OC`, the “activity change” value was -8.13%.

In the case of `CSc1nc(N)c2ncn([C@@H]3O[C@H](COP(=O)(O)OP(=O)(O)O)C(O)[C@H]3O)c2n1` (stereo not given in full), the “activity change” value was -8.66%.

As for `NC(=O)c1ccccc1`, the “activity change” value was -4.37%.

In the case of `CC(O)C(O)[C@H]1CNc2nc(N)[nH]c(=O)c2N1` (stereo not given in full), the “activity change” value was 247%.

For the compound `C/C(=C\c1ccc(C(=O)O)cc1)c1ccc2c(c1)C(C)(C)CCC2(C)C`, the “activity change” value is 190%.

With `CCn1c(=O)[nH]c2cc(Cl)c(Cl)cc21`, the “activity change” value was -12.3%.

As for `Cn1c(=O)[nH]c2ncn(C)c2c1=O`, the “activity change” value is -2.34%.

For `COc1ccc(CCn2nnnc2C2(c3ccc(C)cc3)CC2)cc1`, the “activity change” value is -5.63%.

For `Cc1cccc(C(=O)NCN2CCN(c3ccccc3C#N)CC2)c1`, the “activity change” value was 9.05%.

On to `CNC(=O)c1cc2c(cn1)[nH]c1ccccc12`, for which the “activity change” value was 25.6%.

With `CSC(=N)N`, the “activity change” value is -14.7%.

For `N[C@@H](CCCC(=O)O)C(=O)O`, the “activity change” value was -0.805%.

Take `Cn1ccnc1`: the “activity change” value was -4.43%.

`NC/C=C\C(=O)O`: the “activity change” value was -9.61%.

As for `COc1ccc(CCN(C)CCc2ccc(OC)c(OC)c2)cc1OC`, the “activity change” value is -14.7%.

Consider `O=C1Nc2ccc(I)cc2/C1=C/c1cc(Br)c(O)c(Br)c1`, for which the “activity change” value is -12.3%.

With `CC1CNCCN1S(=O)(=O)c1cccc2cnccc12` (stereo not given), the “activity change” value is -9.66%.

With `N[C@H]1CONC1=O`, the “activity change” value was -7.69%.

With `C#CCn1c(=O)c2c(ncn2C)n(C)c1=O`, the “activity change” value is -13.1%.

In the case of `C=CC[C@H](N)C(=O)O`, the “activity change” value was -6.35%.

Consider `NCCCNCCCCNCCCN`, for which the “activity change” value is -10.3%.

On to `COc1cc(CC(=O)O)ccc1O`, for which the “activity change” value was 3.17%.

As to `CC(=O)O[C@H]1Cc2ccccc2N(C(N)=O)c2ccccc21`, the “activity change” value was -3.02%.

As to `C=CC1(C)CC(=O)C2(O)C(C)(O1)C(OC(C)=O)C(O)C1C(C)(C)CCC(O)C12C` (stereo not given), the “activity change” value is -0.379%.

In the case of `OC1(c2ccc(Cl)cc2)CCN(Cc2c[nH]c3ccccc23)CC1`, the “activity change” value is -13.7%.

For `Cc1nc2c(OCc3ccccc3)cccn2c1CC#N`, the “activity change” value was -6.53%.

As for `NC(C(=O)N[C@@H]1C(=O)N2C(C(=O)O)=C(Cl)CS[C@H]12)c1ccccc1` (stereo not given in full), the “activity change” value was -5.97%.

Consider `CNCCNS(=O)(=O)c1cccc2cnccc12`, for which the “activity change” value was -9.02%.

As for `Cc1nc(N=Nc2ccc(S(=O)(=O)O)cc2S(=O)(=O)O)c(COP(=O)(O)O)c(C=O)c1O`, the “activity change” value is -1.64%.

For `CC(C)Cn1c(=O)n(C)c(=O)c2[nH]cnc21`, the “activity change” value was -7.27%.

In the case of `CC[n+]1c(/C=C/C=C2/N(C)c3ccccc3C2(C)C)sc2ccccc21`, the “activity change” value was -0.659%.

Regarding `CN(CC[C@@H](Oc1ccc(C(F)(F)F)cc1)c1ccccc1)CC(=O)O`, the “activity change” value was -6.6%.

For the compound `NCCC1CCCC(CCN)N1` (stereo not given), the “activity change” value was -9.37%.

As to `CC(=O)NCCc1c[nH]c2ccc(O)cc12`, the “activity change” value is -2.51%.

With `C=CCN1CCc2cc(O)c(O)cc2C(c2ccccc2)C1` (stereo not given), the “activity change” value was -11.2%.

On to `CCCN(CCc1ccccc1)C1CCc2c(O)cccc2C1` (stereo not given), for which the “activity change” value was -10.4%.

Regarding `CC(C)(C)c1cc(/C=C(\C#N)C(N)=S)cc(C(C)(C)C)c1O`, the “activity change” value is -13.1%.

In the case of `COc1cc(C(O)CO)ccc1O` (stereo not given), the “activity change” value is -9.36%.
